CYP2C19 inh: blockers of cytochrome P450 2C19 activity – biochemical, luminescence, ADME assay, primary screen. inhibition, % at 5 µM. P33261. 96,000 tested, 21% active. CYP2C19 Supersomes, luciferin-H EGE luminescence, 30 min;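 active = CYP2C19 inhibition above a set limit at 5 µM in the primary screen, cut at about 50% in these data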
Target sequence (P33261 whole entry, looked up): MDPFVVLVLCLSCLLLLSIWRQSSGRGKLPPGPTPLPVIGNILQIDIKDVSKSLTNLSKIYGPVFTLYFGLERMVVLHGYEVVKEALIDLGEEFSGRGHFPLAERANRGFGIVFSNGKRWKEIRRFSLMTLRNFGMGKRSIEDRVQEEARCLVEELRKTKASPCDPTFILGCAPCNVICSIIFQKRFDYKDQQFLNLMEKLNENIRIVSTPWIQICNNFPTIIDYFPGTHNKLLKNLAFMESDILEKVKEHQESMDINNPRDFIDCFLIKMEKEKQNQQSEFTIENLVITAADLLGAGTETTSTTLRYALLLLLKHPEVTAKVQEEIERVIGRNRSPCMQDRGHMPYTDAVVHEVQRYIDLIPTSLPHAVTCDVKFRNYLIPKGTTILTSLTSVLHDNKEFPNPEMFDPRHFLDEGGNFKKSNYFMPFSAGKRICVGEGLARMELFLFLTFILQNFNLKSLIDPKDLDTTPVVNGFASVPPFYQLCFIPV
CYP2C19 activ: human CYP2C19 activators, primary screen, biochemical, luminescence. Cytochrome P450 2C19 (Homo sapiens), P33261. recombinant CYP2C19, luciferin-H EGE luminescence; hits give high values; 0 = fully inhibited enzyme, 1 = untreated enzyme. activation factor at 5 µM. 96,000 tested, under 10 active. AID 1025, 2008;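 active = activation factor of at least 2 at 5 µM in the primary screen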
CYP2C9 inh: blockers of cytochrome P450 2C9 activity – biochemical, luminescence, ADME assay, primary screen | CYP2C9 Supersomes, luciferin-H conversion | inhibition, % at 5 µM | 96,000 tested, 20% active | AID 777, 2007;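 active = blocking of liver enzyme CYP2C9 beyond about 50% at 5 µM, limit read from the data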
CYP2C9 act: human CYP2C9 activators, primary screen, biochemical, luminescence; Cytochrome P450 2C9 (Homo sapiens), P11712; recombinant CYP2C9, luciferin-H conversion; hits give high values; factor 1 = untreated enzyme, 0 = blocked; activation factor at 5 µM; 96,000 tested, 1.4% active; AID 1024, 2008;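 active = activation factor of 2 or more for CYP2C9 at a 5 µM dose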
Large screens that a line does not name were inactive. Only some compounds are listed: those with a hit (about 31% of all), similar ones and a draw of the others.

CCN1CCN(C(=O)c2cc(-c3cccnc3)nc3ccc(Br)cc23)CC1	none
O=C(c1ccco1)N1CCN(C(=O)c2cc3c(=O)oc4ccccc4c3s2)CC1	CYP2C9 inh 61.0
CC(=O)OC1c2ccccc2C(=O)N1Cc1ccccc1Cl (configuration not stated)	CYP2C19 inh 99
CCCCS(=O)(=O)Nc1ccc2c(c1)ncn2C1CCCCC1	CYP2C9 inh 85
O=C(Nc1cccc(O)c1)c1noc2c1CCCCC2	CYP2C19 inh 69.7
CCCCC(NC(C)=O)c1nc2ccccc2[nH]1 (configuration not stated)	CYP2C19 inh 64.2
Cn1c(=O)c2c(SCc3ccccn3)nc(CC(C)(C)C)nc2n(C)c1=O	CYP2C9 inh 82
N/C(CCCN1CCCCC1)=N/O	none
CN(CC(=O)NCc1ccncc1)S(=O)(=O)c1ccccc1	CYP2C19 inh 94, CYP2C9 inh 83
O=C(CSCc1ccccc1)N/N=C/c1ccccc1OCc1ccccc1	CYP2C9 inh 60
COc1cccc(C(=O)Nc2nc(-c3ccc(S(=O)(=O)N4CCOCC4)cc3)cs2)c1	CYP2C9 inh 83
COc1ccccc1N(Cc1cc2cccc(C)c2[nH]c1=O)C(=O)C(C)C	none
CN(C(=O)c1ccncc1)c1nnc(-c2cccnc2)s1	CYP2C19 inh 93, CYP2C9 inh 100
CC1(C)Cc2c(c(N3CCOCC3)nc3snc(Br)c23)CO1	CYP2C9 inh 67.2
Cc1c(NC(=O)C(C)Sc2nnc(-c3ccccc3)o2)c(=O)n(-c2ccccc2)n1C (configuration not stated)	CYP2C19 inh 70
COc1ccccc1NC(=O)CN(C)S(=O)(=O)c1ccc2c(c1)CCC(=O)N2	none
COCCNS(=O)(=O)c1ccc(OCC(=O)OC)c(Cl)c1	none
O=C(NCS(=O)(=O)c1ccccc1)c1ccccc1	CYP2C19 inh 70.3
O=C1CCCN1CCNC(=S)Nc1ccccc1	CYP2C9 inh 52.2
O=C(NCC(=O)N1CCN(c2ncccn2)CC1)c1cccs1	CYP2C19 inh 59
O=C(NC1CCS(=O)(=O)C1)c1cccc(S(=O)(=O)N2CCCCC2)c1 (configuration not stated)	none
CCCC(C)C(=O)Nc1ccc(Cl)cn1 (configuration not stated)	CYP2C19 inh 53
COc1ccc(-c2noc(CN3CCOCC3)n2)cc1OC	none
CCOC(=O)c1c(N)sc(C(O)(C(F)(F)F)C(F)(F)F)c1-c1ccccc1	CYP2C19 inh 89.8, CYP2C9 inh 98.6
O=C(NCc1cccnc1)c1ccc(COc2ccc3c(c2)CCC3)o1	CYP2C19 inh 99, CYP2C9 inh 67
CN(C)CCNc1nc(-c2ccccc2)nnc1C(F)(F)F	none
O=C(Cc1cn2ccsc2n1)Nc1nc2c(s1)CCCC2	CYP2C9 inh 52.1
COc1cccc(NC(=O)Cc2c(C(=O)O)[nH]c3ccccc23)c1	none
CCOC(=O)/C(C#N)=C/c1cc(C)n(-c2ccccc2)c1C	CYP2C19 inh 52, CYP2C9 inh 54
Cc1ccnn1CCSCC(=O)O	none
O=C(CSc1nnc(COc2ccccc2)n1-c1ccccc1)c1ccccc1	none
Cc1ccccc1Cn1cc(NC(=O)CSc2nc3c(c(C(F)(F)F)n2)CCc2ccccc2-3)cn1	CYP2C9 inh 81
CCOc1ccc(CCNC(=O)C2CCN(c3nnc(-n4cccc4)s3)CC2)cc1OCC	CYP2C9 inh 81.9
CC1CCN(Cc2csc(N)n2)CC1	none
CC(=O)NCCn1c(SCc2cc(=O)n3cc(Cl)ccc3n2)nc2ccccc2c1=O	none
O=C(CCC(=O)c1ccc(F)cc1)Nc1cc(Cl)cc(Cl)c1	CYP2C19 inh 52.2
NC(=O)NOCc1ncc(C(F)(F)F)cc1Cl	none
FC(F)(F)C1=CC(c2ccccc2)=NCCN1	none
COc1ccc(F)cc1S(=O)(=O)N1CCCN(S(=O)(=O)c2cc(F)ccc2OC)CC1	CYP2C19 inh 99
CCOC(=O)c1c(C=O)c(C)n(Cc2ccc(Cl)cc2)c1C	CYP2C9 inh 84
N#CC(c1ccc(O)cc1)N1CCCCC1 (configuration not stated)	none
O=C(c1ccco1)N1CCN(c2nc3ccsc3c(=O)s2)CC1	CYP2C9 inh 64.4
Cc1onc(-c2c(Cl)cccc2Cl)c1C(=O)Nc1ccc2c(c1)OCCO2	CYP2C19 inh 54, CYP2C9 inh 88
Cc1ccc(S(=O)(=O)NCCN=C(CN2CCOCC2)NS(=O)(=O)c2ccc(C)cc2)cc1	CYP2C9 inh 75.6
CCCSc1nnc(-c2cnn(-c3ccccc3)c2-n2cccc2)n1C	none
CC(C)Nc1nc2n(c(=O)n1)CCN2C(C)C	none
Cc1c(NC(=O)c2ccccc2NS(=O)(=O)c2ccc(F)cc2)c(=O)n(-c2ccccc2)n1C	CYP2C9 inh 52
O=C(CN1C(=O)CCS(=O)(=O)c2ccccc21)Nc1cccc(F)c1	none
O=C(CCc1ccccc1)Nc1cc(C(F)(F)F)ccc1Cl	CYP2C19 inh 62.0, CYP2C9 act 3.9
C/C(Cl)=C\Cn1c(Nc2ccc(C)cc2)nc2c1c(=O)n(C)c(=O)n2C	none
COC(=O)c1ccccc1NC(=O)CN1CCN(C23CC4CC(CC(C4)C2)C3)CC1	CYP2C9 inh 53
COC(=O)CSc1nc(N)c2c3c(sc2n1)CCCC3	CYP2C19 inh 86.0, CYP2C9 inh 65.4
Cc1ccc(OCCC(=O)OCC(=O)N2c3ccccc3CC2C)cc1 (configuration not stated)	none
Cc1cc(C)c2c(c1)/C(=N/NS(=O)(=O)c1ccc(Br)cc1)CCC2	none
CCOc1ccc(CN2CCC(C(=O)N3CCN(c4ccccc4F)CC3)CC2)cc1OC	none
CC(C)OC(=O)C1C(=O)CC(C)(O)C(C(=O)OC(C)C)C1c1ccc(F)cc1 (configuration not stated)	CYP2C19 inh 76.6
Cc1ccc(NC(=O)CCC(=O)OCC(=O)c2ccc(Oc3ccc([N+](=O)[O-])cc3)cc2)c(C)c1	none
CCOC(=O)c1cc(CC)sc1NC(=O)c1ccc(N2C(=O)CCC2=O)cc1	none
Cc1ccc(Cl)cc1N1CCN(C(c2cccnc2)c2nnnn2C2CCCCC2)CC1 (configuration not stated)	CYP2C19 inh 98, CYP2C9 inh 93
Clc1ccc(-c2nc3cnccn3c2Nc2ccc3c(c2)OCO3)cc1	CYP2C19 inh 87, CYP2C9 inh 82
O=C(CSCc1ccccc1Cl)Nc1ccc2c(c1)OCCO2	CYP2C9 inh 60
N#Cc1ccccc1NC(=O)c1ccc(-c2ccccc2Cl)o1	none
CCNC(=O)N1C(CC(=O)OCC)C(=O)NC2CCCCC21 (configuration not stated)	none
COc1cccc(NC(=O)NCCCN2CCN(c3ccc(F)cc3)CC2)c1	none
Clc1cccc(CNc2nnnn2-c2ccccc2)c1	none
